Most compounds without a hit are left out; they make up all but 11% or so of the library.
Insulin prom up: MIN6 insulin promoter up-regulation; MIN6 insulin promoter-GFP reporter, high-content imaging; hits give high values; z-score at 5 µM; AID 1625; actives 0.3% (n = 190,000);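 active = z-score above 3 at 5 µM with at least 500 cells counted in the well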
WT yeast gro inh: growth inhibition of WT yeast, mitochondrial fusion screen; inhibition, % at 10 µM; actives 2.1% (n = 190,000); AID 1362; mitochondrial fusion phenotypic screen, WT strain; in the data active = inhibition above about 58%; tested in S. cerevisiae
Autophagy HCS: alters autophagy in cells; MEF GFP-LC3 puncta imaging; test concentration mostly 10 µM; AID 463193; actives 0.98% (n = 190,000); calls only at 10 µM (by protocol);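 active = percentage of spot-positive cells more than 3 SD above its plate mean, without a fluorescence outlier flag or 80% toxicity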;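 note: spot-positive cell cutoff set from DMSO-treated cells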
Insulin prom inh: TRM-6 insulin promoter activity inhibition | TRM-6 cells (human fetal islet line), insulin promoter-eGFP reporter, imaging; reporter expression induced with tamoxifen | inhibition, % at 2 µM | actives 0.9% (n = 130,000) | AID 1273;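 active = inhibition above the mean plus 3 SD, with well images judged a real hit on visual review, cut at about 60% in these data, passing the limit was not always enough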
L major viab: reduces viability of Leishmania major promastigotes. resazurin fluorescence viability. AID 1063. inhibition, % at 10 µM. actives 9% (n = 200,000); in the data active = inhibition above about 50%;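 note: promastigotes grown with compound for 44 hours at 28 °C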
* marks the source's active call; other numbers are inactive results; i = inactive; / = no result given; + = active, no number.

SMILES	Insulin prom up	WT yeast gro inh	Autophagy HCS	Insulin prom inh	L major viab
C/C(CC(=O)NCC(C)C)=N\NC(=O)COc1cc(C)c(Br)cc1Br	-0.01	14	i	-10	37
CCN1CCN(c2ccc(NC(=O)c3ccccc3F)cc2Cl)CC1	-0.48	-8	i	-17	75*
O=C(NCCO)C(=O)NCC1OCCCN1S(=O)(=O)c1cccs1 (centres undefined)	0.14	-11	i	-43	56*
CC(C)(C)[C@@H]1C=C(C(=O)Nc2ccccc2)O[C@H](OCc2ccc(CO)cc2)C1	0.74	19	i	/	99*
COc1cccc2[nH]c3c(Cl)ncnc3c12	/	-6	i	/	34
CCn1c(COc2cccc3cccnc23)nnc1SCC(=O)O	-0.58	13	/	/	-5
O=C(O/N=C\c1ccc(N2CCCCC2)c([N+](=O)[O-])c1)c1ccc(Cl)cc1Cl	-2.8	-17	i	/	1
CCc1n[nH]c(=S)n1/N=C/c1ccc2c(c1)OCO2	0.36	15	i	9	-6
C=CCO/N=C(/C)c1ccc(Oc2cnccn2)cc1	-0.01	1	i	/	-10
COc1ccc2nc(N=Nc3c(O)ccc4ccccc34)sc2c1	0.33	12	i	50	99*
C=C(C)COc1ccc(-c2n[nH]c(C)c2-c2ccc(Br)cc2)c(O)c1	/	26	+	-13	9
CCOC(=O)C1CCN(CC(=O)Nc2cc(C)nn2-c2nc3ccccc3s2)CC1	0.12	74*	i	11	6
CCC(C)NC(=O)CNC(=O)Cn1c(C)cc2ccccc2c1=O (centres undefined)	-0.25	11	i	/	-7
CCN(CC(O)CON=C1c2ccccc2-c2ccccc21)S(=O)(=O)c1ccc(Cl)cc1 (centres undefined)	-0.5	7	i	/	100*
COc1ccc(OC(C)C(=O)Nc2ccc([N+](=O)[O-])cc2)cc1 (centres undefined)	-0.77	3	i	/	14
COc1ccccc1N1CCN(C(=O)COc2ccc(C)cc2Br)CC1	-0.35	15	i	/	2
Cc1ccc(-c2nnc(SCC(=O)NNC(=O)COc3cccc4ccccc34)n2C)cc1	0.57	5	i	/	-5
Cc1cc(OCCOCCN2CCCC2)ccc1C(C)C	-0.14	13	i	/	100*
O=C1CC(/C=C/c2ccccc2)=Nc2ccccc2N1	-0.37	-11	i	/	84*
COc1ccc(Cl)cc1NC(=S)NCCSc1ccc(C)cc1	-0.96	78*	i	/	0
CCCCNC(=S)N/N=C/c1cc(C)ccc1C	-0.16	66*	i	-20	-4
Cc1ccc(C(=O)NCc2nnc(SCC(=O)NC(C)c3ccccc3)n2C)cc1 (centres undefined)	0.03	2	i	/	-7
CCOC(=O)c1c(NC(=O)/C=C/C(=O)O)sc(C)c1-c1ccc(C(C)(C)C)cc1	-0.37	55	i	63	100*
O=C(/C=C/Nc1ccccc1Oc1ccccc1)c1ccco1	/	55	i	-42	77*
O=c1nc2ccccc2c2n1CC(CN1CCN(C(c3ccccc3)c3ccccc3)CC1)N2 (centres undefined)	-2.8	36	i	/	66*
SMILES	Insulin prom up	WT yeast gro inh	Autophagy HCS	Insulin prom inh	L major viab
CN(c1ccccc1)c1nc(-n2ccnc2)nc(-n2ccnc2)n1	/	36	i	-33	6
O=C(CSc1nc(-c2ccccc2F)nc2nc[nH]c12)Nc1c(Cl)cc(Cl)cc1Cl	/	-9	i	/	-6
CCCS(=O)(=O)N1CCC(C(=O)NCCN(C)Cc2ccccc2)CC1	-0.23	8	i	62	61*
C=C(C)CC(Nc1ccc(OC)cc1)c1ccco1 (centres undefined)	-2.2	0	i	/	1
FC(F)(F)c1cc(-c2ccco2)nc(N2CCN(c3ccccc3)CC2)n1	/	27	i	-123	0
O=C1Nc2ccc(Br)cc2C12NNc1ccccc1O2 (centres undefined)	14*	88*	+	/	73*
COC(=O)/C=C1\SC(N)=NC1=O	-0.21	/	/	/	/
COc1ccc(NC(=S)NCCc2ccccc2)c(OC)c1	0.63	48	i	0	7
CCOc1ccc(OCC)c(NC(=O)c2[nH]c(C)c(C(C)=O)c2C)c1	-0.28	-25	i	0	-4
Cc1nnc(SCC(=O)c2ccc([N+](=O)[O-])cc2)s1	/	-6	i	/	5
S=C(NCCCc1ccccc1)Nc1ccccc1Cl	0.95	68*	i	39	17
CCN(CC)c1nc(N(CC)CC)[nH]c(=O)n1	/	/	i	-144	9
O=c1cc2c(nn1Cc1cccc(Cl)c1)-c1ccccc1CC2	0.39	81*	i	/	8
Clc1ccc(C2=CSC3=NCCN23)cc1Cl	-0.24	12	+	-3	48
Cc1ccc(-c2[nH]c(-c3ccc(C(=O)O)cc3)nc2-c2ccccc2)cc1	0.25	2	i	-7	38
